Nine compounds from PubChem BioAssay can be followed below.

The nature of test [1]: EMT-state selective cytotoxicity in co-culture – imaging, PC-3E GFP, TEM4-18 mCherry, primary screen (AID 1345086).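 On all read-outs here: cells exposed to compound for 72 h before imaging.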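 On red/green cell ratio (normalised): normalised mesenchymal count divided by normalised epithelial count so high means epithelial killing.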 The conditions noted are these: PC-3E GFP / TEM4-18 mCherry co-culture, imaging cell counts, at 1 µM; for red/green cell ratio (normalised): actives lie on both sides, counts scaled to control wells, 1 = unselective.
Test [2] addresses Mitogen-activated protein kinase 7 (Homo sapiens) (UniProt Q13164). The test is described as follows: Gal4-ERK5 driven luciferase induction – cell-based, HTS, primary screen (AID 1508626;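 active means luciferase signal above three times the same-plate solvent-only control wells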;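 further: luciferase driven by Gal4-ERK5 fusion binding five Gal4 sites before minimal TATA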). The conditions noted are these: HeLa Gal4-ERK5 transactivation, 18 h, at 5 µM, stronger effect = higher value.
Test [3] can be described thus: blockers of MitoPT in mitochondria (AID 1580; call rule not given here). The conditions noted are these: isolated mitochondria, permeability transition inhibition.
A short description of test [4]: blockers of polyQ-driven CASP3 activation – cell-based (AID 1583). The conditions noted are these: polyglutamine-induced caspase-3 activation, cell assay; stronger effect = higher value;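 tested at 10 µM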.
The nature of test [5]: yeast 75Q aggregation reduction – 75Q-TubU reporter (AID 1593). The conditions noted are these: Yeast 75Q polyglutamine aggregation reporter.
Test [6] in a line: restoration of touch response, mutant HTT neurons – whole organism, C. elegans mechanosensory neurons, N-terminal huntingtin (AID 1599). The conditions noted are these: C. elegans polyQ-huntingtin mechanosensory neurons, stronger effect = higher value.
A short description of test [7]: blockers of cytochrome c efflux from mitochondria – biochemical, purified mitochondria (AID 1603).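 Further: mouse liver mitochondria challenged with calcium chloride; signal normalized to the plate average as 100%.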 To be noted: stronger effect = lower value.
Test [8] can be described thus: polyglutamine aggregate formation blockers (AID 1604). The conditions noted are these: polyglutamine-induced protein aggregation inhibition assay; stronger effect = higher value; tested at 2.5 µM.
The nature of test [9]: glutamate transport activators, MN-1 cells, MN-1 cell line (AID 1612).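 Further: tested at 1 µM final; 0% = mean of DMSO vehicle wells on each plate; positive means more glutamate uptake than control and negative means less.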 The conditions noted are these: MN-1 motor neuron cells, stronger effect = higher value.
Test [10] can be described thus: 75Q-TubH aggregate inhibition, S. cerevisiae, yeast (AID 1616). To be noted: S. cerevisiae 75Q-TubH polyglutamine aggregation suppression; stronger effect = higher value.
Test [11] in a line: P. berghei load reduction in hepatocytes – cell-based, HepG2, luciferase luminescence, HepG2 viability, primary screen (AID 624349; in the data active means parasite load remaining mostly below about 12%, no sharp cut-off; inactive means mostly above about 10%;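 further: 100% = mean of DMSO negative control wells on the same plate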). The conditions noted are these: P. berghei liver stage in HepG2, luciferase luminescence, concentration not given here; parasite load remaining: stronger effect = lower value; viability: measured here: HepG2 viability without parasites.
Test [12] can be described thus: GFP-Q80 aggregate reduction, neuronal-like cells, cell-based, NGF-treated PC12, GFPQ80 (AID 1614).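 Further: lower means fewer inclusions and 0 means no inclusions at all.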 To be noted: PC12 NGF-treated GFP-polyQ80 inclusion reduction.
[13] abbreviates: measured here: epithelial PC-3E GFP cell survival.
The mark [14] stands for this setting: measured here: mesenchymal TEM4-18 mCherry cell survival.

Results filed as inconclusive are left out. For some of these results: Measured potencies and affinities stand elsewhere. The source made the active and inactive calls.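 How the source made its calls, unless noted: active means compounds killing one labelled cell type while sparing the other, by normalised counts and ratio limits, not self-fluorescent; inactive means the rest.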

Sequence of Mitogen-activated protein kinase 7 (Homo sapiens) (Q13164 whole entry, looked up, the tested form may be a part): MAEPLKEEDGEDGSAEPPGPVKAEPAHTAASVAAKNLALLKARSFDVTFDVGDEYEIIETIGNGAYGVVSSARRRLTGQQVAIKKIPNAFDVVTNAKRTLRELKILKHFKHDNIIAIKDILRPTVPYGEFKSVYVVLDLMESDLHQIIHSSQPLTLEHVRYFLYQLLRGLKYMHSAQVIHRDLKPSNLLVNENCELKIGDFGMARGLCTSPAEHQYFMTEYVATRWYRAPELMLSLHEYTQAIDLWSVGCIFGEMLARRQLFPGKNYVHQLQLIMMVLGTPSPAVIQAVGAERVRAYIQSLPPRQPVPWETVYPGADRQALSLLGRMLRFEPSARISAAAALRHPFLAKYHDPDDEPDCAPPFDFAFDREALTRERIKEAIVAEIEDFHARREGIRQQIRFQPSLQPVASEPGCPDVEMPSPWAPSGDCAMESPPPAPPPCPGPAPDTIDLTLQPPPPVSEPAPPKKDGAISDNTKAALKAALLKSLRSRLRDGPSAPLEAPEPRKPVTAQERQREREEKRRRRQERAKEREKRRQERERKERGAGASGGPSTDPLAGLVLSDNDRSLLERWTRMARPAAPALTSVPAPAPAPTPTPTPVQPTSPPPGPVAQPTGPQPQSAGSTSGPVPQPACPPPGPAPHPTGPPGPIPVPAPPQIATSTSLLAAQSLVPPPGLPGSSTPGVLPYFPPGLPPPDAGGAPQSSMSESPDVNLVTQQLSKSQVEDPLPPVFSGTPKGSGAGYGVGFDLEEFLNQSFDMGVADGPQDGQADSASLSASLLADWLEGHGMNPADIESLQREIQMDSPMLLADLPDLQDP

Turning to `O=C(NC1CCCCC1)NC1CCCCC1`, the red/green cell ratio (normalised) in test [1] was 0.92 (inactive). Further, the normalised cell number worked out at 1.15 in test [1] (setting [13]) and 1.06 in test [1] (setting [14]). Moreover, the luciferase signal in test [2] is 60 AU (inactive).

Turning to `COc1cc(O)c(C(=O)/C=C/c2ccc(OC)c(O)c2)c(OC)c1`, in test [1], the red/green cell ratio (normalised) is 1.01 (inactive). Further, the results for the normalised cell number in test [1] (setting [13]) and in test [1] (setting [14]) were 0.89 and 0.9, respectively. Further, in test [2], the luciferase signal was 84 AU (inactive).

A word on the EC50: it is the concentration at which the effect is half-maximal. The term inhibition denotes the share of the control response that was lost under treatment. One may read the viability as a per cent measure of how many cells are alive, often set against a control. On to `CC[C@@H](C(=O)[C@@H](C)[C@@H](O)[C@H](C)[C@@H]1O[C@@H]([C@@H](CC)C(=O)O)CC[C@@H]1C)[C@H]1OC2(C=C[C@@H](O)[C@]3(CC[C@@](C)([C@H]4CC[C@](O)(CC)[C@H](C)O4)O3)O2)[C@H](C)C[C@@H]1C` (stereo not given in full), for which the EC50 in [3] is 100 nM (active). The compound also yielded an inhibition in test [4] of 40.3%. The score in test [5] is 0.53. Further, in test [6], the rescue above control was -3.48. In addition, in [7], the cytochrome c release ratio is 1.06. For the same compound, the inhibition of aggregation in test [8] was found to be 61.1%. Further, the glutamate uptake change in test [9] was -41.6%. Besides, the aggregation suppression score in test [10] was determined as 0.25. In test [11], the parasite load remaining is -5.04% (inactive) and the viability came to 82%. Besides, the red/green cell ratio (normalised) in [1] was 0.65 (active). In test [1] (setting [13]), this compound had a normalised cell number of 0.55. Moreover, in [1] (setting [14]), the normalised cell number was 0.36. Moreover, the luciferase signal in test [2] is 36 AU (inactive).

On to `CCCCC(=O)O[C@]1(C(=O)CO)[C@@H](C)CC2C3CCC4=CC(=O)C=C[C@]4(C)[C@@]3(F)C(O)C[C@@]21C` (stereo not given in full), for which the parasite load remaining in [11] is 94.9% (inactive). Further, in [11], the viability turned out to be 71%. Besides, the red/green cell ratio (normalised) in test [1] is 1.42 (inactive). The normalised cell number in test [1] (setting [13]) was 0.8; in test [1] (setting [14]), 1.14.

For the compound `CC(C)CC(NC(=O)CCN)C(=O)O` (stereo not given), the inhibition in [4] was 1.74%. Also, the score in [5] was 1.04. The compound further gave a rescue above control in test [6] of 6.33. The cytochrome c release ratio in [7] was determined as 1.04. In addition, the inhibition of aggregation in test [8] amounted to 57.6%. The glutamate uptake change in test [9] was determined as 14.1%. For the same compound, the inclusion score in test [12] was determined as 2. Further, in test [10], the aggregation suppression score was found to be 1.32. The red/green cell ratio (normalised) in test [1] was 1.07 (inactive). Moreover, the normalised cell number came out at 1.22 in test [1] (setting [13]) and 1.31 in test [1] (setting [14]).

In test [4], `COC1=CC(C)[C@@H]2C[C@H]3OC(=O)C[C@H]4C(C)=C(OC)C(=O)C([C@@]34C)[C@@]2(C)C1=O` (stereo not given in full) displayed an inhibition of 22.5%. The score in test [5] turned out to be 1.3. In addition, the rescue above control in test [6] is -7.37. The cytochrome c release ratio in [7] is 0.85. For the same compound, the inhibition of aggregation in test [8] was -1.96%. Besides, in [9], the glutamate uptake change was determined as 12.8%. For the same compound, in test [12], the inclusion score is 2. This compound also had an aggregation suppression score in [10] of 1.57. Further, in test [1], the red/green cell ratio (normalised) is 0.78 (inactive). Also, the normalised cell number in [1] (setting [13]) came out at 1.31; in test [1] (setting [14]) it was 1.03.

With `CC(CCC(=O)O)[C@H]1CCC2C3CC[C@@H]4C[C@H](O)CC[C@]4(C)C3CC[C@@]21C` (stereo not given in full), the parasite load remaining in test [11] was 32.1% (inactive). The compound further displayed a viability in [11] of 67.3%. Further, the red/green cell ratio (normalised) in [1] is 0.99 (inactive). For the same compound, the normalised cell number in test [1] (setting [13]) turned out to be 0.91; in [1] (setting [14]) it was 0.89.

As to `C[C@@H]1CC[C@@]2(OC1)OC1CC3C4CC=C5C[C@@H](O)CC[C@]5(C)C4CC[C@]3(C)C1[C@@H]2C` (stereo not given in full), in [11], the parasite load remaining was 131% (inactive) and the viability amounted to 91.4%. In addition, the red/green cell ratio (normalised) in [1] is 1.13 (inactive). Besides, the normalised cell number in [1] (setting [13]) was found to be 1.02. In addition, the normalised cell number in [1] (setting [14]) was 1.16.

Take `CC(C)Oc1ccc2c(=O)cc(-c3ccccc3)oc2c1`: in [4], the inhibition turned out to be 19.6%. For the same compound, the score in [5] turned out to be 0.68. The compound further displayed a rescue above control in [6] of 6.51. Moreover, the cytochrome c release ratio in test [7] came out at 0.9. The inhibition of aggregation in [8] came out at 12.7%. The glutamate uptake change in test [9] is -13.2%. Besides, the inclusion score in test [12] stood at 2. This compound had an aggregation suppression score in test [10] of 0.599. Besides, in [1], the red/green cell ratio (normalised) was 0.86 (inactive). For the same compound, the normalised cell number came out at 1.15 in [1] (setting [13]) and 0.99 in test [1] (setting [14]).
